Measurements reported in PubChem BioAssay (NCATS).
Where “and” joins values, the source holds several entries; their conditions need not be identical. Equal values may be shown once. Inconclusive results are not listed. Calls of active or inactive are those of the source. The call rests on the fitted dose curve; in most records, active means well fitted inhibition curve with a large enough effect; inconclusive means small, poorly fitted or top-dose-only effect; inactive means no such curve, though single readings can be large or run the other way.

Biological target: Cytochrome P450 3A4 (Homo sapiens) (UniProt P08684)
Assay: qHTS Assay for Inhibitors and Substrates of Cytochrome P450 3A4 (AID 884); further: nearly all actives have a fitted effect of over 50% in size
Settings: recombinant CYP3A4, Luciferin-PPXE luminescence; series mostly up to 57.1 µM
Procedure, shortened: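 20 nM human CYP3A4 with 25 uM Luciferin-PPXE (at KM) in 200 mM KPO4, preincubated 10 min with compound; NADPH regeneration started a 60 min RT reaction. Luciferin detected by luminescence, normalized to 57 uM ketoconazole as full inhibition.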
Potency means the concentration at half of the fitted maximal effect.

Sequence of Cytochrome P450 3A4 (Homo sapiens) (P08684 whole entry, looked up): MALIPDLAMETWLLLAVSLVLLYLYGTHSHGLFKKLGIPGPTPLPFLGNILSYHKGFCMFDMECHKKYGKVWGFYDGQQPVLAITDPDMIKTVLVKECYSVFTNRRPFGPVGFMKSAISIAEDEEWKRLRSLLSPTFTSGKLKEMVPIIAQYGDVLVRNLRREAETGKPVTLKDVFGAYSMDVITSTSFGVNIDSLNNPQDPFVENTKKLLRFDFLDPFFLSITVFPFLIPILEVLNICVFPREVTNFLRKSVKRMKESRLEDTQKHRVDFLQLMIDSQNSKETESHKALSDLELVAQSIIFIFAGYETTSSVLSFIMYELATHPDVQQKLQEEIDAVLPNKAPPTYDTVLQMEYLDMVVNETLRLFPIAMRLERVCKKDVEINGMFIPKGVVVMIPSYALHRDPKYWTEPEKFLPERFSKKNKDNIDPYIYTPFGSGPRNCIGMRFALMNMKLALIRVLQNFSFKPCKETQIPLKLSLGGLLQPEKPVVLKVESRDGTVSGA

SMILES	Potency
c1cc2c(cc1[C@H]1OC[C@@H]3[C@H]1CO[C@H]3c1ccc3c(c1)OCO3)OCO2	794 nM (active)
CC1CC[C@@]2(OC1)O[C@@H]1[C@@H](O)[C@H]3C4CC[C@H]5C[C@@H](O[C@@H]6O[C@H](CO)[C@H](O[C@@H]7O[C@H](CO)[C@@H](O)[C@H](O[C@@H]8OC[C@@H](O)[C@H](O)[C@H]8O)[C@H]7O[C@@H]7O[C@H](CO)[C@@H](O)[C@H](O[C@@H]8O[C@H](CO)[C@@H](O)[C@H](O)[C@H]8O)[C@H]7O)[C@H](O)[C@H]6O)[C@H](O)C[C@]5(C)C4CC[C@]3(C)[C@H]1[C@@H]2C (stereo partly drawn)	inactive
CN1Cc2c(ccc3c2OCO3)C2C(O)Cc3cc4c(cc3C21)OCO4 (stereo not drawn)	12.6 µM (active) and 5.01 µM (active)
